This is a sample that favours compounds with a hit; in the whole collection about 22% have one here.
CYP2C19 inhib – human CYP2C19 inhibition; CYP2C19 Supersomes, luciferin-H EGE luminescence, 30 min; inhibition, % at 5 µM; hit rate 21% among 96,000; AID 778;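 active means CYP2C19 inhibition above a set limit at 5 µM in the primary screen, cut at about 50% in these data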;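 further: plate controls were negative control wells for no effect and 2.5 mM tranylcypromine positive control for full effect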
CYP2C9 inhib – human CYP2C9 inhibition | P11712 | AID 777 | inhibition, % at 5 µM | hit rate 20% among 96,000 | CYP2C9 Supersomes, luciferin-H conversion, luminescence;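 active means blocking of liver enzyme CYP2C9 beyond about 50% at 5 µM, limit read from the data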
Target sequence (P11712 whole entry, looked up): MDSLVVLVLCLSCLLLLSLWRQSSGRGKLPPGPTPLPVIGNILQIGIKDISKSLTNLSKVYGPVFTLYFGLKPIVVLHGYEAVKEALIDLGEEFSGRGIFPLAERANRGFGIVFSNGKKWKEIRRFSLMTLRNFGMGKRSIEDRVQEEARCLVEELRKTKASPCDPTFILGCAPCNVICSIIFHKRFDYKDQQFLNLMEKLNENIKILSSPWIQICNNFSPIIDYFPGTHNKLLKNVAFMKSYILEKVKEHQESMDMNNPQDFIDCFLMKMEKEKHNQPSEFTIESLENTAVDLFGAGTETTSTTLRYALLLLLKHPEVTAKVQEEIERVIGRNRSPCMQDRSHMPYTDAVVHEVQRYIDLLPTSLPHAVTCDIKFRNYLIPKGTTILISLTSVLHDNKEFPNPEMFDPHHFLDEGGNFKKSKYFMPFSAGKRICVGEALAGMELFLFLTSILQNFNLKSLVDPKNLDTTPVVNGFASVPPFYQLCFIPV
Measles CPE – protection of cells from measles virus; Measles virus-infected cells, CPE protection, absorbance; protection (pct of control), % at 4 µM; hit rate 1.5% among 140,000; AID 841; in the data active means protection mostly above about 24%, no sharp cut-off; inactive means mostly below about 26%
CYP2C19 act – increases human CYP2C19 enzyme activity. activation factor at 5 µM. P33261. recombinant CYP2C19, luciferin-H EGE luminescence; hits give high values; 0 = fully inhibited enzyme, 1 = untreated enzyme. 96,000 tested, under 10 active. AID 1025;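 active means activation factor of at least 2 at 5 µM in the primary screen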;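 further: 0 = wells with 2.5 mM tranylcypromine and 1 = vehicle-only wells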
CYP2C9 act – CYP2C9 (human) activation; P11712; recombinant CYP2C9, luciferin-H conversion, luminescence; hits give high values; factor 1 = untreated enzyme, 0 = blocked; activation factor at 5 µM; hit rate 1.4% among 96,000;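 active means activation factor of 2 or more for CYP2C9 at a 5 µM dose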;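 further: 0 = sulfaphenazole-blocked wells and 1 = vehicle-only wells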
Active calls of the source: *; . = no result given.

SMILES	CYP2C19 inhib	CYP2C9 inhib	Measles CPE	CYP2C19 act	CYP2C9 act
Cn1cnc2cc(OC(=O)c3ccccc3)ccc21	16	11	21	0.8	0.9
CCOc1ccc(NC(=O)c2ccccc2O)cc1	.	.	7	.	.
Cc1cc2c(=O)n(NC(N)=O)c(C)nc2s1	2	9	15	1	0.9
O=C(C(c1ccccc1)c1ccccc1)N1CCN(Cc2ccncc2)CC1	44	88*	5	0.6	0.1
Cc1cc(C)cc(NC(N)=S)c1	.	.	10	.	.
COc1ccc(NC(=O)CN(C2CCCCC2)S(C)(=O)=O)cc1OC	50*	35	20	0.5	0.7
CCOC(=O)/C(C#N)=N\Nc1ccc(S(=O)(=O)Nc2nc(C)cc(C)n2)cc1	.	.	13	.	.
Cc1c(CN(C)CCc2ccccc2)c(=O)n(-c2ccccc2)n1C	-13	-16	1	1.1	1.2
Cc1ccc(-c2nc(CS(=O)(=O)CC(=O)N3CC(C)CC(C)C3)c(C)o2)cc1 (configuration not stated)	41	71*	0	0.6	0.3
Cc1ccc(S(=O)(=O)Nc2ccc(N3CCOCC3)cc2)cc1	96*	94*	4	0	0.1
Cc1cccc2cc(CN(Cc3ccc(F)cc3)C(=O)N3CCOCC3)c(=O)[nH]c12	.	.	5	.	.
NC(=O)C1CCN(c2nc(-c3ccccc3)nc3c2oc2ccccc23)CC1	4	14	12	1	0.9
COc1cc2ccccc2cc1-c1nnc(COc2ccccc2)o1	11	-14	12	0.9	1.1
COc1ccc(OC)c(C(c2nnnn2Cc2ccccc2)N2CCN(C)CC2)c1 (configuration not stated)	12	4	11	0.9	1
CCCCOc1ccc(C(=O)NCCCC(=O)N2CCCCC2)cc1	11	15	5	0.9	0.9
Cn1c(Cc2ccccc2)nnc1SCC(=O)c1ccc(Br)s1	75*	70*	17	0.2	0.3
CCCN(CC(=O)Nc1ccccc1C)C(=O)/C=C/c1cccs1	.	.	23	.	.
Cc1ccc2c(c1)NC(=O)C(CC(=O)N(C)Cc1ccccc1)O2 (configuration not stated)	38	-8	9	0.6	1.1
CCn1cc(Br)c(C(=O)Nc2cccc(Cl)c2)n1	94*	66*	10	0.1	0.3
CSCCC(NC=C1C(=O)OC(C)(C)OC1=O)C(=O)O (configuration not stated)	0	11	7	1	0.9
CS(=O)(=O)N(CC(=O)Nc1ccc2c(c1)OCO2)c1ccc(Cl)cc1	88*	90*	14	0.1	0.1
CNc1oc(-c2ccccc2Cl)nc1P(=O)(c1ccccc1)c1ccccc1	.	.	2	.	.
CN1CCc2c(n(CC(O)CN3C(=O)c4ccccc4S3(=O)=O)c3ccccc23)C1=O (configuration not stated)	.	.	4	.	.
Cc1ccc(CNc2oc(COc3ccccc3Cl)nc2C#N)cc1	30	61*	5	0.7	0.4
CC1CC(C)CN(S(=O)(=O)c2cccc(C(=O)OCCN3CCCC3=O)c2)C1 (configuration not stated)	4	-4	24	1	1
SMILES	CYP2C19 inhib	CYP2C9 inhib	Measles CPE	CYP2C19 act	CYP2C9 act
COC(=O)Cc1[nH]nc2c1C(c1c[nH]c3ccccc13)C(C#N)=C(N)O2 (configuration not stated)	52*	26	13	0.5	0.7
Cc1cccc(C(=O)N2CCN(c3ccc([N+](=O)[O-])c(N4CCOCC4)c3)CC2)c1	3	54*	4	1	0.5
CCCCn1c(=O)n(CC(=O)Nc2ccc(OC)c(Cl)c2)c(=O)c2c1nc(CO)n2CCC	79*	90*	10	0.2	0.1
CCNc1nc(SC(C)C(=O)OC)nc(N2CCOCC2)n1 (configuration not stated)	27	34	17	0.7	0.7
Cc1noc(C)c1S(=O)(=O)N1CCC(C(=O)N2CCN(c3ccc(F)cc3)CC2)CC1	-9	7	3	1.1	0.9
O=C(NCCCN1CCOCC1)c1cc(-c2ccc(O)cc2)on1	-8	-121	28	1.1	2.2*
CN(C(=O)CSc1nc(N)c2c3c(sc2n1)CSC(C)(C)C3)c1ccccc1	.	.	10	.	.
Cc1ccc(S(=O)(=O)N2CCN(C)CC2)c(C)c1N(C)S(=O)(=O)c1ccc(Cl)cc1	67*	47	4	0.3	0.5
Cc1oc(/N=C/c2ccc(Cl)cc2)c(C#N)c1C	4	-7	7	1	1.1
COc1ccccc1CNC(=O)c1ccc(OC(F)F)c(OC)c1	.	.	4	.	.
COC(=O)c1c(O)cc(C(C)(C)C)n(-c2ccc(F)cc2)c1=O	.	.	8	.	.
COc1ccccc1-c1nnc(SCC(=O)Nc2nc(-c3ccccc3)cs2)n1C	91*	98*	7	0.1	0
COc1ccc2[nH]c3nc(SCc4nnc(-c5ccc(C)cc5)o4)nnc3c2c1	52*	72*	.	0.5	0.3
CNCc1ccccc1OCC(=O)Nc1ccccc1OC	64*	-36	10	0.4	1.4
COc1ccc(-c2nnc3sc(-c4ccccc4OC)nn23)cc1	-4	19	.	1	0.8
CCOc1ccccc1NC(=O)COC(=O)Cc1ccc(-c2ccccc2)cc1	.	.	3	.	.
C=C(C)c1cccc(C(C)(C)NC(=O)N2CCN(c3ccccn3)CC2)c1	28	44	7	0.7	0.6
COc1ccc(C2C(C#N)=C(N)Oc3n[nH]c(C)c32)cc1Cn1nc(C)c([N+](=O)[O-])c1C (configuration not stated)	56*	54*	9	0.4	0.5
CCCOc1ccc(C(=O)CCNc2ccc(C)c(Cl)c2)cc1	60*	20	0	0.4	0.8
FC(F)(F)c1cccc(NC(=S)NNC(=S)NCc2ccccc2)c1	12	75*	3	0.9	0.2
Cc1nnc2c3ccccc3c(-c3cccc4ccccc34)nn12	61*	8	7	0.4	0.9
N=c1c(S(=O)(=O)c2ccc(Cl)cc2)cc2c(=O)n3ccccc3nc2n1CCN1CCOCC1	40	59*	5	0.6	0.4
CC1Oc2ccccc2N(CC(=O)N2CCCc3ccccc32)C1=O (configuration not stated)	44	33	20	0.6	0.7
CCc1c(C(=O)NNC(=S)NCC(C)C)csc1C	13	-6	13	0.9	1.1
Cc1cc(C)c(C)c(S(=O)(=O)Nc2ccccc2C(=O)NCCCn2ccnc2)c1C	99*	98*	17	0	0
SMILES	CYP2C19 inhib	CYP2C9 inhib	Measles CPE	CYP2C19 act	CYP2C9 act
Brc1ccccc1-c1nnc(CSc2nncn2-c2ccccc2)o1	68*	-136	8	0.3	2.4*
O=C(COC(=O)C1CCN(S(=O)(=O)c2cccc3cccnc23)CC1)c1ccccc1	.	.	6	.	.
Nc1cccc2c1C(=O)N(C(=O)c1ccc(S(=O)(=O)N3CCCCCC3)cc1)C2=O	29	57*	9	0.7	0.4
Cc1ccccc1C(=O)NC(C)c1ccc2c(c1)CCCC2 (configuration not stated)	18	-123	5	0.8	2.2*
O=[N+]([O-])c1ccc(Oc2ccc(F)cc2)c2ccncc12	84*	50	7	0.2	0.5
COc1cc(C(=O)N2CCN(C(=O)c3ccccc3)CC2)cc(OC)c1OC	-17	-23	6	1.2	1.2
